# Data taken from PubChem BioAssay AID504692 (The Scripps Research Institute Molecular Screening Center, 2011).
# Screen size: about 340,000 compounds; about 2,000 (0.59%) were called active. The sample holds actives, similar compounds and a random draw of the others, so the mix is not that of the screen. Values without a mark were called inactive. Cut-off read from the data, not from the text of the source: active = activation mostly above about 9.5% (no sharp cut-off); inactive = mostly below about 7.6%.
# Molecular target: 5-hydroxytryptamine receptor 5A (Homo sapiens) (UniProt P47898)
# Experiment: activation of human 5-HT5A receptor – cell-based, luminescence, full-deck HTS, counter-screen for OPRM1-OPRD1 heterodimer agonist project, primary screen (AID 504692);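 note: 0% = cells with vehicle only and 100% = reference agonist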
# Conditions: HTR5A agonist assay, at 9.3 µM, stronger effect = higher value
# Chain of 5-hydroxytryptamine receptor 5A (Homo sapiens) (P47898 whole entry, looked up): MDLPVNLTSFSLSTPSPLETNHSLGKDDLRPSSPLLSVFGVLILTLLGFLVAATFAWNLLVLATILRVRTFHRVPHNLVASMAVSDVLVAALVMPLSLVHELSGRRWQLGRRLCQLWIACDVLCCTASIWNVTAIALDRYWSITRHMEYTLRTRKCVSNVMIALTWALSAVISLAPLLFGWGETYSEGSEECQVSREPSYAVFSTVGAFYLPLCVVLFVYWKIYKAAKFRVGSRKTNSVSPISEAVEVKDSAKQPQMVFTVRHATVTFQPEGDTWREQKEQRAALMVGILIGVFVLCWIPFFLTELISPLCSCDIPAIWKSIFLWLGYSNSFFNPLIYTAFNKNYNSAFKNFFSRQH
row,Structure (SMILES),activation
1,Cc1ccc2c(c1)C(c1ccccc1)N(C(=O)c1ccc(F)cc1)CC(=O)N2 (configuration not stated),-1.42%
2,CNc1nnc(-c2ccco2)s1,15.4% (active)
3,O=C(NCc1ccccc1)c1ccc(S(=O)(=O)Nc2cccc(C(F)(F)F)c2)cc1,2.56%
4,Cc1ccc(Cn2c(SCC(=O)N/N=C/c3ccccc3OCC(=O)O)nc3ccccc32)cc1,13.2% (active)
5,CCOC(=O)C1=C(CC)Nc2ccccc2N=C1N,2.67%
6,CCOC(=O)C1=C(O)/C(=C/c2ccc(OCC(=O)Nc3ccc(C)cc3)cc2)N=C1C,23.3% (active)
7,COc1cccc2cc(-c3cc(=O)oc4cc(C)c(O)cc34)oc12,1.11%
8,C/C(=N\NS(=O)(=O)c1cccc([N+](=O)[O-])c1)c1cc2ccccc2o1,11.2% (active)
9,CCOC(=O)COn1c(=O)c(-c2ccc(OCC)cc2)[n+]([O-])c2ccccc21,-0.87%
10,COc1ccc(-c2nc(CS(=O)(=O)CC(=O)NCc3cccc(Br)c3)c(C)o2)cc1,4.07%
11,NC(=O)c1ccc(N2CCOCC2)nc1,5.3%
12,O=C(N[C@@H](Cc1ccccc1)C(=O)OCc1ccccc1)c1nc[nH]c1C(=O)NC1CCNCC1,-1.94%
13,COC(=O)c1c(-c2ccsc2)oc2ccc(-c3cc(OC)c(OC)c(OC)c3)cc12,6.62%
14,Oc1[nH]c2ccccc2c1N=Nc1c(F)c(F)c(F)c(F)c1F,4.3%
15,O=C(/C=C/c1cccc([N+](=O)[O-])c1)NCCSCc1ccco1,-1.08%
16,COC(=O)c1c(NC(=O)C2CC(C)=C(C)CC2C(=O)O)sc2c1CCCCC2 (configuration not stated),5.77%
17,CCOC(=O)c1c(C)[nH]c(C(=O)OCC(=O)N2CCCC2=O)c1C,-3.02%
18,O=C(CCN1CCCCC1)N=Nc1c(O)[nH]c2ccccc12,-0.47%
19,O=S(=O)(NC1CCCC1)c1ccc(-n2cnnn2)cc1,4.29%
20,Cc1ccc(CCC(=O)Nc2ncc(Cc3cc(Cl)ccc3Cl)s2)o1,17.4% (active)
21,O=C(CSc1ccccc1)Nc1cccc(S(=O)(=O)N2CCCCC2)c1,-8.72%
22,c1cc(-c2nn[nH]n2)ccc1CN1CCCCC1,19.3% (active)
23,Cn1c(CN2CCOCC2)nc2cc(NC(=O)c3ccc(Cl)cc3)ccc21,9.89%
24,Cc1cc(-c2ccc(C)c(S(=O)(=O)Nc3ccc(S(N)(=O)=O)cc3)c2)on1,1.19%
25,C[C@H]1[C@H]2c3nc4ccccc4n3C[C@H]1ON2C1CCCCC1,1.56%
26,Cc1ccc(NS(=O)(=O)c2cccs2)cc1S(=O)(=O)N1CCCCCC1,0.15%
27,CCN(CC)CCNC(=O)CCCCCn1c(=O)[nH]c2cc(C(=O)OC)ccc2c1=O,1.57%
